# Measurements as given in ChEMBL document CHEMBL3988442, “University of Dundee, Small-Polar-MMV Screening Library” (2021).
# About 13,000 (27%) of roughly 48,000 compounds showed an effect of 50% or more. This is one part of the list.
# Tested on: Wolbachia pipientis
# Test: Anti-Wolbachia Cell-Based Screen
# Format: functional
# Design: scale not given: in the data most compounds retested in dose-response had high values
# Details: 5 µM
row,SMILES,Percent Effect
1,O=C(c1ccc2cccc(F)c2n1)N1CCN(CCn2cncn2)CC1,-17.81%
2,O=C(C1CC=CC1)N1CCc2ncnc(-c3ccncc3)c2CC1,8.097%
3,Cc1ccc(C(=O)NC2CCCCNC2=O)c(=O)[nH]1 (stereo unspecified),-8.505%
4,CCc1ccc(CN(C)C(=O)C2CC(=O)N(c3cccc(O)c3)C2)nc1 (stereo unspecified),-3.145%
5,NC(=O)c1ccccc1-n1cc(-c2cccc(C(=O)O)c2)cn1,8.053%
6,Cc1cc(CN(CCO)c2ccc(Br)cc2)on1,-2.085%
7,CCNC(=O)N1CC[C@H]2CC(=O)N(CC(N)=O)CC[C@H]2C1,1.469%
8,CN1CCOCC12CCN(Cc1nccs1)CC2,7.326%
9,c1cnnc(N2CCCC(NCc3nc(C4CC4)no3)C2)c1 (stereo unspecified),9.898%
10,O=C(O)C(F)(F)F.O=C1CCCN1Cc1ncn2c1CN(Cc1cccs1)CCC2,-6.025%
11,Cc1ccccc1C(C#N)NC(=O)c1cccc2c1OCCO2 (stereo unspecified),0.1196%
12,Cc1ccc(C(=O)Nc2ccn(CCC(N)=O)n2)cc1,10.52%
13,Cc1nc(C)n(CC2CN(CCC(=O)N3CCCCC3)CCO2)n1 (stereo unspecified),110.4%
14,CNc1cncc(C2CCCN2Cc2ccccc2OCC(=O)O)n1 (stereo unspecified),-10.59%
15,Cc1cc(C)c(CNC(=O)N2CCCC2c2cccc(F)c2)c(=O)[nH]1 (stereo unspecified),115.9%
16,Cc1cc(S(=O)(=O)NCC2CNCCOC2)c(C)cc1Cl (stereo unspecified),-6.904%
17,CC(C(=O)NCc1ccc(N2CCCC2)nc1)n1cncn1 (stereo unspecified),95.49%
18,CCC(SC)C(=O)N1CCC(n2cccn2)CC1 (stereo unspecified),-7.031%
19,COc1ccccc1CC1CCCN1C(=O)c1cn[nH]c1C (stereo unspecified),6.47%
20,CCCn1ncc(C(=O)NC2CCN(C3CCOCC3)CC2)c1C,-3.665%
21,CCc1cnc(CNC(=O)N2CCCC(C(=O)NC)C2)s1 (stereo unspecified),-0.4435%
22,O=C(CC1CCCCC1)N1C[C@H]2CC[C@@H]1CN(Cc1cccnc1)C2,-16.08%
23,COC(=O)c1ccc(OC)c(CN2CCN(CC(C)C)C(=O)C2C)c1 (stereo unspecified),1.65%
24,O=C(O)C(F)(F)F.O=C(c1ccnnc1)N1CCN2C[C@H](Oc3cccc(F)c3)C[C@H]2C1,-26.48%
25,CCc1nc(C2CCCN2CC(=O)Nc2cc(C)on2)no1 (stereo unspecified),106.9%
26,Cc1nccn1CC1CCCN(C(=O)Cc2ccsc2)C1 (stereo unspecified),91.27%

row,SMILES,Percent Effect
1,Cc1cc(N2CCCN(C(=O)CSCC3CC3)CC2)ccn1,97.17%
2,Cc1ccccc1C(=O)NCC(O)c1ccc(F)c(F)c1 (stereo unspecified),-57.78%
3,Cc1n[nH]c(C)c1CCC(=O)NCC1COc2ccccc2C1 (stereo unspecified),-6.3%
4,COCCNC(=O)N1CCOCC1c1c(C)nn(C)c1C (stereo unspecified),-9.833%
5,Cc1cccc(CN2CCC(NCC3CNc4cc(C)nn4C3)CC2)c1 (stereo unspecified),17.46%
6,FC1(F)CCN(c2ccccc2)CC12CCN(c1ncccn1)C2 (stereo unspecified),4.725%
7,CN(C)CC1CN(C(=O)NCc2ccccc2)Cc2nccn2C1.O=C(O)C(F)(F)F (stereo unspecified),-13.89%
8,CC(=O)N1CCC2(CC1)CN(C(C)C)c1ccc(F)cc12,93.83%
9,CC(O)CNC(=O)NCc1ccc(N2CCNC(=O)C2)cc1 (stereo unspecified),-1.608%
10,CC(=O)c1cc(CN2C[C@@H](CN3CCC(O)CC3)[C@@H](CO)C2)n(C)c1,12.27%
11,CC(NC(=O)C1CC1)c1cc(O)nc(-c2cccnc2)n1 (stereo unspecified),92.57%
12,CN1C(Cn2cccn2)C[C@@H]2CN(Cc3cnn(C)c3)CC[C@@H]21 (stereo partly specified),88.14%
13,Cc1ccc(C(=O)N(Cc2ccccc2F)C2CC2)c(=O)[nH]1,-1.047%
14,COCC(=O)N1C[C@@H]2COC[C@]2(COC)C1,-5.007%
15,Cc1nc(CNC(=O)NCc2cccnc2N(C)C)cs1,95.24%
16,CCCC(O)CN1CCC(=O)N(CC2CC2)Cc2cc3c(cc21)OCO3 (stereo unspecified),71.64%
17,CN(Cc1cnn(C)c1)C(=O)CN1CCCC1Cn1cncn1 (stereo unspecified),-17.06%
18,CN(C)[C@@H]1CO[C@H](CNC(=O)CC(C)(C)C)[C@H]1O,-5.201%
19,CC(=O)NCCCSC1CCN(c2ccccc2F)C1=O (stereo unspecified),-10.73%
20,CC(=O)c1cccc(NC(=O)NCCc2nnc[nH]2)c1,-18%
21,CCCN(CC)C(=O)c1cc2c(c3ccccc3n2C)n1C(=O)N(C)C,-10.54%
22,CC(C)Cc1cc(C(=O)N2CCCC(n3cncn3)C2)[nH]n1 (stereo unspecified),6%
23,O=C(O)C(F)(F)F.OCCN1CCC2(CCc3cc(-c4ccoc4)ccc32)CC1,-5.602%
24,Cc1ccc(CN2CC(C(=O)NCC3CC3)C3(CCOCC3)C2)s1.O=C(O)C(F)(F)F (stereo unspecified),9.43%
25,Cc1cnn(C2CCCN(C(=O)Cc3c(C)nn(C)c3C)C2)c1 (stereo unspecified),112.6%
26,Cn1cc(CN2CCC(F)(F)C3(CCN(c4cccnc4)C3)C2)cn1.O=C(O)C(F)(F)F.O=C(O)C(F)(F)F (stereo unspecified),116.7%

row,SMILES,Percent Effect
1,CSC(C)(C)CNC(=O)NC1CCSCC1,-7.35%
2,CO[C@H]1CN(S(=O)(=O)c2ccccc2F)C[C@@]12CCCO2,166.4%
3,CC1CCN(C(=O)C2CCN(S(C)(=O)=O)CC2)c2ccccc21 (stereo unspecified),3.869%
4,CCCN1CCN(C(=O)c2ccc3ccccc3n2)[C@H]2CS(=O)(=O)C[C@H]21,2.901%
5,COCCN(CC(F)F)c1cc(COC)nc2ncnn12,3.034%
6,CNC(=O)C1(N2CCC[C@H]2C(=O)NC2CC2)CCCCC1.Cl,-3.847%
7,CN(Cc1ccco1)C1COC2(CCN(Cc3nccs3)CC2)C1.O=C(O)C(F)(F)F.O=C(O)C(F)(F)F (stereo unspecified),98.22%
8,Cc1csc(NC(=O)c2cccnc2N2CCOCC2)n1,-18.32%
9,O=C(c1ccsc1)N1C[C@@H]2CCN(C(=O)c3cscn3)[C@@H]2C1,98.94%
10,CNC(=O)c1cccc(NC(=O)NC(C)c2cc(C)oc2C)c1C (stereo unspecified),-16.36%
11,CN(C)C(=O)c1ccc(OC2CCCC2)cc1,1.251%
12,Cc1ccc2cc(C(=O)N3CCC(O)(C(F)(F)F)CC3)ccc2n1,14.37%
13,CNC(=O)[C@H]1C[C@@H]2CN(S(=O)(=O)c3ccccc3)C[C@@H]2N1C(C)=O,-8.592%
14,Cc1nc(C2CCCN(C(=O)c3sccc3C3CC3)C2)no1 (stereo unspecified),-10.65%
15,COC[C@@H]1CN(C)C(=O)[C@@H]2CCN(Cc3ccco3)CC[C@H]12,-1.368%
16,Cc1occc1CNC(=O)C1(C)CCCN1C(=O)c1ccccc1 (stereo unspecified),-1.558%
17,COCCNC(=O)[C@H]1C[C@@H]2CCN(CCc3ccccc3)C[C@@H]2O1.O=C(O)C(F)(F)F,-51.54%
18,Cc1cnn(CC2CCCCN2C(=O)c2ccnc(N(C)C)c2)c1 (stereo unspecified),-6.114%
19,CC(NCc1cnc(C2CCC2)s1)c1ccc(-n2cncn2)cc1 (stereo unspecified),-68.33%
20,O=C(NCCc1ccncc1)C1CCN(Cc2ccco2)CC1,7.688%
21,Cc1cc(NCC2(O)CCOCC2)c2ccccc2n1,18.91%
22,CCOc1ccc(CN(CCC#N)CCN2CCOCC2)cc1OC,119.9%
23,O=C(NCC1CCOCC1)[C@@H]1C[C@@H]2[C@@H](CCN2Cc2ccoc2)O1,102.5%
24,CC(C)Nc1nc2c(c(N(C)C)n1)CCN(Cc1nccn1C)CC2.O=C(O)C(F)(F)F,-14.43%
25,COc1ccc(CN2CCO[C@H]3[C@H](OCCN4CCCC4)CC[C@@H]32)cc1.O=C(O)C(F)(F)F.O=C(O)C(F)(F)F,97.25%
26,Cc1cccc(-c2nc(C)nn2CN2CCN(S(C)(=O)=O)CC2)c1,-9.044%

row,SMILES,Percent Effect
1,CN(CCN1CCCCCC1)C(=O)c1cc(CN2CCCC(O)C2)on1 (stereo unspecified),-22.76%
2,O=C(CC1CC1)N1CCO[C@H]2[C@H](OCCCn3cccn3)CC[C@@H]21.O=C(O)C(F)(F)F,104.8%
3,CCC(C)NS(=O)(=O)Cc1cccc(NC(=O)C2=CCCC2)c1 (stereo unspecified),-11.93%
4,CCc1nnsc1C(=O)NCc1c(C)nn(CCOC)c1C,22.53%
5,O=C(O)C(F)(F)F.O=S(=O)(c1cccc(F)c1)N1CC[C@H]2[C@H]1CCN2c1ncccn1,-6.82%
6,CN1[C@H](CN2CCCC2)C[C@@H]2CN(C(=O)Cc3ccsc3)CC[C@@H]21.O=C(O)C(F)(F)F.O=C(O)C(F)(F)F,88.77%
7,N#Cc1ccnc(N2CCN(CC(O)c3cccc(F)c3)CC2)c1 (stereo unspecified),-9.554%
8,CC(C)C1CN(S(=O)(=O)c2ccc(C#N)cc2)CCS1 (stereo unspecified),-10.5%
9,O=C1CC[C@H]2CN(c3ncc(F)cn3)CC[C@H]2N1CCc1ccccn1,-8.563%
10,Cc1cnc(N2CCC[C@@H]3CN(S(C)(=O)=O)C[C@@H]32)nc1,11.33%
11,Cc1c(NCCCOc2cccc(C#N)c2)cccc1C(N)=O,-5.343%
12,CC(C)CCCC(C)NC(=O)c1ccc(OCC(N)=O)cc1 (stereo unspecified),-8.979%
13,COCc1nnc(-c2cccc(C(=O)OC(C)C)c2)o1,-21.92%
14,Cc1ccc(CN(C)C(=O)NCC(C)(C)CCS(C)(=O)=O)s1,-3.781%
15,O=c1c(CN2CCCCCC2)coc(O)c1CN1CCCCCC1,87.67%
16,CCN(C(=O)COC)C(c1cccnc1)c1cc(C)cc(C)c1 (stereo unspecified),20.72%
17,CC(Cn1cccn1)NC(=O)NCCCN1CCc2ccccc21 (stereo unspecified),-6.742%
18,COc1c(CNCCC(=O)NC2CCCCC2)c(C(C)C)nn1C,109.1%
19,CC(C)CN1C(=O)CO[C@@H]2CN(C(=O)[C@H]3CCCO3)C[C@H]21,-3.768%
20,CS(=O)(=O)NC[C@H]1OC[C@H]2CN(Cc3ccsc3)CC[C@H]21.O=C(O)C(F)(F)F,114.3%
21,CCCc1nc(C)c(CNc2nc(C)nc3oc(C)nc23)s1,10.41%
22,Cc1ccoc1C(=O)N1CC[C@H]2C[C@H](c3nnc(C4CC4)o3)O[C@@H]2C1,102.2%
23,N#CC1COCCN1C(=O)c1ccc2cc[nH]c2c1 (stereo unspecified),87.5%
